Screens from PubChem.
The list is not random: actives were taken first. Their share in the collection is about 4.7%.
D1 potentiator: human D1 dopamine receptor positive modulation; P21728; HEK293 TREx D1 cells, calcium flux, dopamine EC20 potentiation; potentiation, % at 10 µM; actives 0.036% (n = 360,000); AID 504651; in the data active = potentiation above about 30%; note: 0% is about no effect
D1 antag: human D1 dopamine receptor antagonism. HEK293 TREx D1 cells, calcium flux, dopamine EC80; active compounds read low. actives 3.2% (n = 360,000). activity change, negative = inhibition, % at 10 µM. AID 504652. P21728; in the data active = activity change below about -30%; note: % is set by controls: 0 for no effect and ±100 for the full control effect
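Compound effects on dopamine-evoked calcium signalling were measured in tetracycline-induced HEK293 Trex D1 cells. Dopamine at EC80 followed a 180 s compound pre-read, and fluorescence was tracked kinetically for 180 s more.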
TRHR enhancer: TRH receptor (human) allosteric enhancement | TRHR cells, fluo-8 calcium fluorescence, EC20 TRH enhancement | enhancement, % at 2 µM | P34981 | actives 0.66% (n = 360,000); in the data active = enhancement above about 30%; note: 0% is about no effect
Target sequence (P34981 whole entry, looked up): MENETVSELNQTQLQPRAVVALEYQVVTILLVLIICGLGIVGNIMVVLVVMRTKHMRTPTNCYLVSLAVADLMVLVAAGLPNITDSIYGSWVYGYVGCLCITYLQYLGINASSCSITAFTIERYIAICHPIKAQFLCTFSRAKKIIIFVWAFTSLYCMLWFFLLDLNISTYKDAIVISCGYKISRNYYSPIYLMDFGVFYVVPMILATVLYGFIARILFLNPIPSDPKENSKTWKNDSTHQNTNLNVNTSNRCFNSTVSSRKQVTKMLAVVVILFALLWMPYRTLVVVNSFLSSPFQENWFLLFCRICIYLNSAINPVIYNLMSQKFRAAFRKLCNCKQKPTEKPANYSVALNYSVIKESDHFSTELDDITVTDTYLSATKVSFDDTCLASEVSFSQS
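TRHR-expressing cells loaded with fluo-8 calcium dye were read kinetically (ex 480/em 530) during compound addition, then stimulated with an EC20 of TRH (10 nM final). Enhancement of the Gq-mediated intracellular calcium response was scored.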
TRHR ag: activates the human TRH receptor; P34981; TRHR cells, calcium flux fluo-8, FDSS agonist mode; activation, % at 2 µM; actives 0.18% (n = 360,000); AID 493084; note: 0% is about no effect
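Steps: seed TRHR cells overnight; add fluo-8 no-wash Ca dye, RT 30 min–1.5 h; record 10 s baseline; pin-transfer compounds; monitor fluorescence 1 cycle/s for the agonist window. Calcium increases flag candidate agonists.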
D1 ag: agonists of human D1 dopamine receptor; P21728; HEK293 T-REx D1 cells, calcium flux, agonist mode; AID 504660; activation, % at 2 µM; actives 1% (n = 360,000); note: 0% is about no effect
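Tetracycline-induced HEK293 TREx D1 cells, force-coupled to calcium signalling, were dye-loaded with a no-wash calcium kit. Compound was pin-added after a 10 s baseline. Fluorescence was read kinetically at 1 cycle/s for 180 s, with calcium rises flagged as agonism.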
* marks the source's active call; other numbers are inactive results; x = no result shown; ! = a repeat was not active. Cut-off read from the data, not from the text of the source, unless noted: active = activation above about 30%; inactive = the rest.

SMILES	D1 potentiator	D1 antag	TRHR enhancer	TRHR ag	D1 ag
COc1ccc(NC(=O)Cn2c(=O)n(Cc3ccco3)c(=O)c3sc4ccccc4c32)cc1Cl	-0.5	3.9	6.3	1.1	2.7
Cc1cccc(Nc2nnc(-c3ccc(C)c(S(=O)(=O)N4CCN(C)CC4)c3)c3ccccc23)c1	-3.0	-43.8*	4.9	-1.0	2.9
COc1ccc(CCNC(=O)Cn2nc(C)n3c(cc4occc43)c2=O)cc1OC	-3.1	-3.1	-0.3	1.4	2.4
Cc1cc(C(=O)CSc2nc3ccccc3[nH]2)c(C)n1CC1CCCO1 (stereo not drawn)	-7.8	-32.9*	1.2	-0.9	14.0
COc1ccc(NC(=O)c2cc(S(=O)(=O)NCCC3=CCCCC3)ccc2F)cc1	-2.4	4.7	-0.6	-0.1	0.8
CCc1ccccc1N(C)S(=O)(=O)c1ccc2c(c1)C(C)(C)C(=O)N2C	-3.4	-18.3	-1.6	0.9	12.6
Cc1nc(-c2ccccc2)sc1C(=O)NN	5.2	-20.8	-3.6	0.8	1.9
CC1CCCN(C(=O)N2c3ccccc3Sc3ccccc32)C1 (stereo not drawn)	-3.9	-3.2	-6.7	-0.2	1.0
CCCn1ncc([C@@H]2C[C@H]3CN(Cc4cccc(Cl)c4)C(=O)[C@]34CCCN24)c1C	-0.2	-31.0*	-4.9	-1.6	0.0
Cc1nc2ccccc2cc1OCc1ccccc1	-6.7	-59.0*	1.2	1.2	16.8
CC(C)(C)c1ccc2c(c1)OC(C(=O)N/N=C\c1ccc[nH]1)CO2 (stereo not drawn)	-2.5	-0.4	12.1	0.3	2.1
Cc1ccc(NC(=O)CCNS(=O)(=O)c2ccc3c(c2)CCN3C(=O)C2CC2)c(Cl)c1	-3.3	-4.0	3.8	0.0	8.1
CCOC(=O)c1ccccc1NC1c2ccccc2C(=O)N1C1CCN(C(=O)OCC)CC1 (stereo not drawn)	2.1	2.6	4.8	0.1	12.1
COc1ccccc1NS(=O)(=O)c1cccc(C(=O)OCC(=O)Nc2cc(C)on2)c1	-6.0	-31.9*	0.4	1.0	1.8
COc1ccc(CCNC(=O)c2cc3c(s2)-c2c(C)cccc2OC3)c(OC)c1	-3.4	-7.9	-4.4	0.6	4.5
Cc1ccc(C(=O)Nc2cnc3ccccc3c2)cc1	-1.5	0.6	-0.9	-0.2	0.8
CN(C)CCNS(=O)(=O)c1ccc(N2CCc3ccccc32)c([N+](=O)[O-])c1	-5.0	-2.8	-4.9	-0.8	64.5*
COc1ccc(C(=O)N[C@H](C(=O)NCc2ccco2)C(C)C)cc1	-0.3	8.3	-4.1	-0.4	1.9
Cc1cccc(C(=O)N2CCN(c3ccc([N+](=O)[O-])c(N4CCOCC4)c3)CC2)c1	-10.9	-45.2*	-15.7	-1.8	2.3
CCCCCc1c(C)nc(Nc2ccc(F)cc2)[nH]c1=O	-6.7	-29.3	-8.3	5.2	20.6
O=C(NCc1ccccc1)C1CCCN(S(=O)(=O)c2ccc(Br)cc2)C1 (stereo not drawn)	-5.7	-22.5	-1.2	0.0	6.3
CCCN1CCN(CC(=O)NCC(=O)Nc2cccc(C)c2C)CC1	0.0	1.1	9.4	0.2	2.5
COc1ccc(C(=O)NC(Oc2ccccc2)C(Cl)(Cl)Cl)cc1 (stereo not drawn)	-9.6	-80.1*	19.1	-2.7	8.9
CN(C)S(=O)(=O)c1cc(NC(=O)Cn2ccsc2=N)ccc1Cl	-3.1	-30.2*	-4.7	-0.5	0.8
CC1SC(=NC(=O)C(C)N2C(=O)c3ccccc3C2=O)NC1=O (stereo not drawn)	-4.2	-34.1*	-5.1	0.1	-0.5
SMILES	D1 potentiator	D1 antag	TRHR enhancer	TRHR ag	D1 ag
COCCCNc1c2c3c(cccc3[nH]c1=O)C(=O)c1ccccc1-2	x	-53.0*	17.4	-0.4	809.4*
CC(C)NC(=S)N/N=C/c1cc(Br)ccc1O	-9.2	-57.7*	2.2	0.4	14.7
COc1cc(NC(=O)N2CCC(CN3CCOCC3)CC2)cc(OC)c1OC	-2.1	-13.2	11.3	0.2	0.7
O=C(Nc1cccc(C(=O)N2CCN(Cc3ccccc3)CC2)c1)c1ccccc1	-6.5	-39.0*	7.7	-0.1	2.8
CC1(C)CN=c2s/c(=C\c3ccc(Cl)cc3)c(=O)n2C1	-6.8	7.6	5.1	2.0	33.0*
O=C(C1CCC1)N1CCN(c2cccc(C(F)(F)F)c2)CC1	-7.2	-54.1*	3.5	-0.4	4.6
COc1cccc(CN(C(=O)c2cccc(OC)c2)C2CCS(=O)(=O)C2)c1 (stereo not drawn)	-6.1	50.0	-5.7	0.1	4.6
CC(C)c1ccccc1NC(=O)CN(c1ccccc1)S(=O)(=O)N(C)C	-5.7	-5.3	1.7	0.9	0.3
Cc1nn(C(=O)c2ccccc2)c(C)c1Sc1ccc(Cl)cc1	0.1	0.6	3.7	-1.1	13.7
COc1ccc(-c2nc(CN3CCC(C(=O)NCCc4ccccc4)CC3)c(C)o2)cc1OC	-0.3	-23.3	19.6	0.0	0.6
CCN(CC)CCNC(=O)c1ccc(NC(C)=O)cc1	-4.2	-34.2*!	24.3	0.8	2.2
Cc1cccc(NC(=O)c2ccc(CN3CCN(Cc4ccccc4)CC3)cc2)c1	-8.8	-37.4*	-0.1	0.9	14.1
O=C1c2ccccc2-c2onc3ccc(NCc4ccco4)c1c23	-8.2	-1.9	6.8	62.6*	121.7*
O=C(N/N=C/C(Br)=C/c1ccccc1)C1CC1	-5.7	-40.7*	-7.6	0.0	1.6
CN(C(=O)CSc1nc(C2CCCC2)nc2c1c(=O)n(C)c(=O)n2C)c1ccccc1	5.0	28.6	-2.9	-0.7	7.5
Cc1ccc(-c2nc(C)c(CCNC(=O)C(=O)Nc3ccc(C)c(Cl)c3)s2)cc1	-5.2	-13.9	-0.9	0.3	1.6
Cc1ccc(C)c(NC(=O)CN(C)S(=O)(=O)c2cccc3cccnc23)c1	0.4	8.1	32.0*!	0.2	3.8
CSc1ccc(NC(=O)NCCCN2CCN(c3ccccc3F)CC2)cc1	-4.0	-72.9*	-0.7	0.7	37.0*
O=C(c1ccccc1)N1N=C(C(F)(F)F)CC1(O)c1ccccc1 (stereo not drawn)	1.0	-14.2	38.1*	-1.7	3.0
c1ccc(-c2ccccc2OCCCN2CCCC2)cc1	-3.2	-38.9*	-3.3	0.2	10.3
COc1ccc(-c2cc(C(C)=O)c(C)n2CCC(=O)Nc2cccc(C)c2C)cc1	-5.8	20.3	7.8	-0.7	0.2
CCSc1nnc2n(N)c(=O)c3ccccc3n12	-9.3	-85.4*	-5.3	0.1	2.4
CCOC(=O)c1ccccc1NC(=O)CN(c1cc(C(F)(F)F)ccc1Cl)S(C)(=O)=O	-0.4	15.8	0.7	-0.1	6.7
O=C(CN1C(=O)COc2ccc(S(=O)(=O)NC3CCCC3)cc21)Nc1ccc(Cl)cc1	-2.2	6.9	1.7	1.1	10.4
